According to PubChem BioAssay (NCATS):
Unmarked numbers belong to inactive results. Inconclusive results are not listed. A call without a number means that no potency is given here. The source made the active and inactive calls. Unless noted, calls come from the whole dose curve; as a rule, active = well fitted curve in the direction sought with a large enough effect; inconclusive = small, poorly fitted or top-dose-only effect, or another doubt; inactive = no such curve, though single readings can be large; an effect the other way counts as inactive or inconclusive.

How the values were obtained:
[1] = qHTS to identify inhibitors of the type 1 interferon - major histocompatibility complex class I in skeletal muscle: primary screen against the NCATS Pharmaceutical Collection (AID 1347407);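 note: luminescence of HiBiT knocked into endogenous HLA-B as interferon-induced MHC class I level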
Method in brief: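 A qHTS format is used: 8-point, 1:5 compound series with 46 uM top final concentration, applied alongside 4 ng/ml IFN-beta to HLA-B*08:01-HiBiT knock-in myoblasts. Luminescence is measured after 24 h treatment.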

[2] = qHTS for inhibitors of adenylyl cyclases using a fission yeast platform: a pilot screen against the NCATS LOPAC library (AID 1347410)
Method in brief: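 Inhibition of GNAS-stimulated AC9 activity in S. pombe was inferred from derepression of a PKA-repressed fbp1-GFP reporter, measured as cytometric fluorescence after 18 h at 30C with compounds at up to 57 µM.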

[3] = target: Protein phosphatase 1D (Homo sapiens) (UniProt O15297); assay: RapidFire Mass Spectrometry qHTS Assay for Modulators of WT P53-Induced Phosphatase 1 (WIP1) (AID 1347424);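 note: amount of dephosphorylated VEPPL-S-QETFS peptide product formed by WIP1; series mostly up to about 63 µM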
Chain of Protein phosphatase 1D (Homo sapiens) (O15297 whole entry, looked up): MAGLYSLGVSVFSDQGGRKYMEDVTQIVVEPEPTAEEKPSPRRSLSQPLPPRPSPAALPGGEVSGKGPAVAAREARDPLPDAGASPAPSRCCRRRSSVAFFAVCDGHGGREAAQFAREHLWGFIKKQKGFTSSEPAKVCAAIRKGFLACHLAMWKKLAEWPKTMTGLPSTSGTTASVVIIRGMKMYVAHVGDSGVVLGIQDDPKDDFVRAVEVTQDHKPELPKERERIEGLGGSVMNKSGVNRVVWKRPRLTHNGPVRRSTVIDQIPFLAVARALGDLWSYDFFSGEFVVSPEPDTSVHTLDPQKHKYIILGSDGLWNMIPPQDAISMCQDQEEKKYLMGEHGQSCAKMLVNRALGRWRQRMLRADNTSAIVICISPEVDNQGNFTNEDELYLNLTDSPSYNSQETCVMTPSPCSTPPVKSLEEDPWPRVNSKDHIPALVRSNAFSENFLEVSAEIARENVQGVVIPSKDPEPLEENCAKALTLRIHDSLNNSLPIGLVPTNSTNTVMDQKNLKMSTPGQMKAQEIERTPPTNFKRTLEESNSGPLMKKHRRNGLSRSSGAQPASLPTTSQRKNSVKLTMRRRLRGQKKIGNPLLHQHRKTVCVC
Method in brief: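 Mass-spectrometric measurement of dephosphorylated peptide after a 5 min room-temperature reaction of 10 nM WIP1 with 2 uM phosphopeptide, following 1 h compound preincubation in 30 mM MgCl2 buffer.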

[4] = target: Protein phosphatase 1D (Homo sapiens) (UniProt O15297); assay: Rhodamine-PBP qHTS Assay for Modulators of WT P53-Induced Phosphatase 1 (WIP1) (AID 1347425)
Method in brief: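 Steps: enzyme with Rh-PBP sensor and compounds, room-temperature incubation of 1 hr, baseline read, addition of VEPPL-pS-QETFS (10 uM final), kinetic fluorescence reads at 525/598 nm. Activity equals final minus baseline signal.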

[5] = Validation qHTS assay for inhibitors of Activation Induced Cytidine Deaminase (AID): UDG Counterscreen signal (AID 1347427)
Method in brief: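 Fluorescence at 560 nm excitation, 665 nm emission reports UDG signal after 250 mM NaOH (2x) addition and 30 min. Enzymes (AID 1 uM, UDG 2 U/mL, at 4/3x) preincubated 10 min with compound, then 4 h with 4x 250 nM DJC20/DJC23 substrate at room temperature.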

[6] = target: Single-stranded DNA cytosine deaminase (Homo sapiens) (UniProt Q9GZX7); assay: Validation qHTS assay for inhibitors of Activation Induced Cytidine Deaminase (AID): AID signal (AID 1347429)
Chain of Single-stranded DNA cytosine deaminase (Homo sapiens) (Q9GZX7 whole entry, looked up): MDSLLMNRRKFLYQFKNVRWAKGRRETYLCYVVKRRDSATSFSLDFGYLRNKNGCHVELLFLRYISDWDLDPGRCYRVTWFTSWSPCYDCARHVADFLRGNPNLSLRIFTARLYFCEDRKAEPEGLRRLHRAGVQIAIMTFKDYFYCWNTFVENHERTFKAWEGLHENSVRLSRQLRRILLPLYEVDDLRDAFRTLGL
Method in brief: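 Steps: dispense AID with UDG; pin-transfer compound up to 114 uM final; add DJC20/DJC23 substrate and hold 4 hr at room temperature; add NaOH, hold 30 min; read FRET signal (540/590 nm).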

[7] = Primary qHTS for inhibitors of La Crosse Virus (LACV) - induced cell death in SH-SY5Y cells (AID 1508616);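 note: top concentration of the series differs between compounds; higher means more rescue of cells from virus-induced death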
Method in brief: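 SH-SY5Y, 6000 cells/well; cpd via pin tool in DMSO; LACV 0.01 MOI; 6 d 37C 5% CO2; ATPLite, 5 min RT; luminescence normalized to ±virus DMSO controls.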

[8] = target: Calcium and integrin-binding protein 1 (Homo sapiens) (UniProt Q99828); assay: Validation qHTS for Identification of Calcium Integrin Binding protein 1 (CIB1) Competitor (AID 1508618)
Chain of Calcium and integrin-binding protein 1 (Homo sapiens) (Q99828 whole entry, looked up): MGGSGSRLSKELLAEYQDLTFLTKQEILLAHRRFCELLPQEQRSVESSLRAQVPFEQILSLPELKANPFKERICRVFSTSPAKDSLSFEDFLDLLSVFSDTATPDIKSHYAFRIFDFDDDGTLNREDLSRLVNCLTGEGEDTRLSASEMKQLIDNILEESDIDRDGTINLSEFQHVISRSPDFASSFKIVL
Method in brief: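 In this qHTS validation, the LOPAC set (up to 114 uM) was tested for blocking CIB1 binding to a fluorescein-tagged alphaIIb peptide, with FP detection at 480/540 nm.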

[9] = target: Calcium and integrin-binding protein 1 (Homo sapiens) (UniProt Q99828); assay: Primary qHTS for Identification of Calcium Integrin Binding Protein 1 (CIB1) Competitor (AID 1508620);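 note: GST tagged CIB1 binding a fluorescein labelled alphaIIb integrin peptide tracer; top concentration of the series differs between compounds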
Method in brief: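 Fluorescence polarization competition: CIB1-GST (1 uM final) preincubated with compound 15 min at room temperature, then FITC-labeled alphaIIb peptide (100 nM final) added for another 15 min. Polarization read at Ex 480/Em 540.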

[10] = target: Cytochrome P450 2D6 (Homo sapiens) (UniProt P10635); assay: Cytochrome P450 family 2 subfamily D member 6 (CYP2D6) small molecule antagonists: luciferase biochemical (cell-free) qHTS assay (AID 1645840; active = well fitted curve in the direction sought with a large enough effect in the repeat runs; an effect the other way counts as inactive or inconclusive; note: nearly all actives have a fitted effect of over 55% in size; note: potency is the fitted concentration of half-maximal effect)
Chain of Cytochrome P450 2D6 (Homo sapiens) (P10635 whole entry, looked up): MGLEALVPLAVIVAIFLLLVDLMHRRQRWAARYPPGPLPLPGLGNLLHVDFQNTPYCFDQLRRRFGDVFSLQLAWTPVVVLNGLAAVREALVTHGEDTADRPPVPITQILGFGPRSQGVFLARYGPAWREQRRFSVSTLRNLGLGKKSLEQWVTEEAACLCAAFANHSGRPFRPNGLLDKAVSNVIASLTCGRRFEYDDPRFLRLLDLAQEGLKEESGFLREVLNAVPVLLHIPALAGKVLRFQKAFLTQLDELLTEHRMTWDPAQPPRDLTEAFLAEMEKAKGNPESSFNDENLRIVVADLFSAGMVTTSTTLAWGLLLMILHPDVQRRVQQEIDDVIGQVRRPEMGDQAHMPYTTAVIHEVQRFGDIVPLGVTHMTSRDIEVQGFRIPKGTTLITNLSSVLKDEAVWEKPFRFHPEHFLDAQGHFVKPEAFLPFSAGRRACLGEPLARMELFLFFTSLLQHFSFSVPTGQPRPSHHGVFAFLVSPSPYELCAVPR
Method in brief: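 P450-Glo CYP2D6 system: proluciferin substrate converted by enzyme to luciferin, read by luminescence proportional to activity. Enzyme-substrate mix with compound 10 min at room temperature, then NADPH regeneration 1 h before detection reagent.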

[11] = qHTS to identify inhibitors of the type 1 interferon - major histocompatibility complex class I in skeletal muscle: primary screen against the NCATS Mechanism Interrogation Plate v5.0 (MIPE) Libary (AID 1347411); note: nearly all actives have a fitted effect of over 65% in size
Method in brief: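 Seed engineered human myoblasts (HLA-B HiBit) in medium without dexamethasone containing 4 ng/ml IFN-beta; after 1 hr add compound titrations (top 46 uM final). Incubate 24 hrs at 37 C, lyse 10 min with HiBiT reagent, read luminescence.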

[12] = Primary qHTS for small molecule stabilizers of the endoplasmic reticulum resident proteome: Secreted ER Calcium Modulated Protein (SERCaMP) assay (AID 1508630)
Method in brief: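 The SH-SY5Y reporter protocol was run at 3 concentrations up to 38.3 uM (primary) or 11 concentrations (follow-up): 16 h compound, 100 nM thapsigargin for 4 h, then extracellular luciferase luminescence.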

[13] = A High-Content qHTS Against Drug Library for the Identification of Small Molecules that Inhibit DYT1 Early Onset Primary Dystonia-Associated Cell Pathology (AID 1645839; calls by dose curve; note: series mostly up to about 46 µM)
Method in brief: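 Induced EGFP-delE TorsinA cells are imaged after 48 h of compound treatment. Punctate fusion-protein distribution gives the %pathology value, while nuclei counts flag toxicity. Wild-type EGFP-hTOR1A cells define the normal pattern.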

[14] = Counterscreen qHTS for small molecule stabilizers of the endoplasmic reticulum resident proteome: GLuc-NoTag assay (AID 1508627); note: series mostly up to about 76 µM
Method in brief: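 Secreted GLuc lacking the SERCaMP modification is measured in SH-SY5Y cells exposed to compound for 19 h and then to thapsigargin (100 nM, 4 h) to deplete ER calcium; hits retested at 11 concentrations, up to 76.6 uM.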

[15] = Confirmatory qHTS for small molecule stabilizers of the endoplasmic reticulum resident proteome: Secreted ER Calcium Modulated Protein (SERCaMP) assay (AID 1508628); note: series mostly up to about 76 µM; nearly all actives have a fitted effect of over 40% in size
Method in brief: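 Reporter secretion upon ER calcium depletion (100 nM thapsigargin, 4 h, 37C) is measured as medium luminescence with coelenterazine, after 16 h compound pretreatment of SH-SY5Y-GLuc-SERCaMP cells; primary at three concentrations up to 38.3 uM, follow-up at 11 (up to 76.6 uM).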

[16] = Cell Viability qHTS for small molecule stabilizers of the endoplasmic reticulum resident proteome (AID 1508629); conditions: cell viability counter-screen, 100 nM thapsigargin for final 4 h;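 note: human SH-SY5Y neuroblastoma cells carrying the GLuc-SERCaMP reporter; compound exposure about 46 h in total before the viability read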

Compound: CC(CN1c2ccccc2Sc2ccccc21)N(C)C (stereo not given)
- Potency [1]: inactive
- outcome [2]: inactive
- outcome [3]: inactive
- outcome [4]: inactive
- Potency [5]: inactive
- Potency [6]: inactive
- outcome [7]: inactive
- outcome [8]: inactive
- outcome [9]: inactive
- Potency [10]: 2450 nM (active)

Compound: Nc1ncnc2c1ncn2[C@@H]1O[C@H](CO)[C@@H](O)[C@H]1O
- Potency [1]: inactive
- outcome [2]: inactive
- Potency [11]: inactive
- outcome [3]: inactive
- outcome [4]: inactive
- Potency [5]: inactive
- Potency [6]: inactive
- outcome [7]: inactive
- outcome [8]: inactive
- outcome [9]: inactive
- Potency [12]: inactive
- Potency [13]: inactive

Compound: CCN(CC)CCOC(=O)C1(C2CCCCC2)CCCCC1
- Potency [1]: inactive
- outcome [2]: inactive
- outcome [3]: inactive
- outcome [4]: inactive
- Potency [5]: inactive
- Potency [6]: inactive
- outcome [7]: inactive
- outcome [8]: inactive
- outcome [9]: inactive
- Potency [14]: inactive
- Potency [15]: inactive
- max response [16]: -2.82%
- Potency [12]: inactive
- Potency [13]: inactive

Compound: Cn1c(=O)c2c(ncn2CC2OCCO2)n(C)c1=O
- Potency [1]: inactive
- Potency [11]: inactive
- outcome [3]: inactive
- outcome [4]: inactive
- outcome [7]: inactive
- outcome [9]: inactive
- Potency [13]: inactive
- Potency [10]: inactive

Compound: CC1=C(CC(=O)O)c2cc(F)ccc2/C1=C\c1ccc(S(C)(=O)=O)cc1
- Potency [1]: inactive
- outcome [2]: inactive
- Potency [5]: inactive
- Potency [6]: inactive
- outcome [7]: inactive
- outcome [8]: inactive
- outcome [9]: inactive
- Potency [12]: inactive
- Potency [13]: inactive
- Potency [10]: inactive

Compound: O=C(O)c1ccccc1O
- Potency [1]: inactive
- outcome [3]: inactive
- outcome [4]: inactive
- outcome [7]: inactive
- outcome [9]: inactive
- Potency [12]: inactive
- Potency [13]: inactive

Compound: NC1CCN(c2cccc(Cl)n2)CC1
- Potency [1]: inactive
- outcome [3]: inactive
- outcome [4]: inactive
- Potency [5]: inactive
- Potency [6]: inactive
- outcome [7]: inactive
- outcome [9]: inactive
- Potency [12]: inactive
- Potency [10]: 1550 nM (active)

Compound: O=c1cc(CO)occ1O
- Potency [1]: inactive
- outcome [3]: inactive
- outcome [4]: inactive
- outcome [7]: inactive
- outcome [9]: inactive
- Potency [14]: inactive
- Potency [15]: inactive
- max response [16]: 8.05%
- Potency [13]: inactive
- Potency [10]: inactive

Compound: CCn1cc(C(=O)O)c(=O)c2cnc(N3CCNCC3)nc21
- Potency [1]: inactive
- outcome [3]: inactive
- outcome [4]: inactive
- outcome [7]: inactive
- outcome [9]: inactive
- Potency [12]: inactive
- Potency [13]: inactive
- Potency [10]: inactive

Compound: COc1cc(C)c(Cc2cnc(N)nc2N)cc1OC
- Potency [1]: inactive
- outcome [3]: inactive
- outcome [4]: inactive
- outcome [7]: inactive
- outcome [9]: inactive
- Potency [14]: inactive
- max response [16]: 8.8%
- Potency [13]: inactive
- Potency [10]: inactive

Compound: Nc1ccc(S(=O)(=O)Nc2ccc(Cl)nn2)cc1
- Potency [1]: inactive
- outcome [3]: inactive
- outcome [4]: inactive
- outcome [7]: inactive
- outcome [9]: inactive
- Potency [12]: inactive
- Potency [13]: inactive
- Potency [10]: inactive
